Consider six compounds from PubChem BioAssay (NCATS).

The subject of assay [1] is Zika virus NS2B-NS3 protease (linked construct). Kind of assay: Primary screen NINDS Rhodamine qHTS for Zika virus inhibitors (AID 1347160). Also: nearly all actives have a fitted effect of over 55% in size. Also: potency is read from the fitted curve at half-maximal effect. Summed up:
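Single-chain NS2B-NS3 protease, 25 nM, pH 8.0; compounds preincubated 15 min. Activity: Rhodamine110 release from 1.5 microM substrate over 15 min, room temperature, data fitted to 4-parameter Hill.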
In general terms: In qHTS, concentration-response curves come from the screen itself.

In assay [2] the target is Calcium and integrin-binding protein 1 (Homo sapiens) (UniProt Q99828). Kind of assay: Primary qHTS for Identification of Calcium Integrin Binding Protein 1 (CIB1) Competitor (AID 1508620).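 Also: GST tagged CIB1 binding a fluorescein labelled alphaIIb integrin peptide tracer; top concentration of the series differs between compounds; % is scaled to controls: 0 for no effect and ±100 for the full control effect.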 Summed up: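 Fluorescence polarization competition: CIB1-GST (1 uM final) preincubated with compound 15 min at room temperature, then FITC-labeled alphaIIb peptide (100 nM final) added for another 15 min. Polarization read at Ex 480/Em 540.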

Assay [3] has as its target Glutathione peroxidase 1 (Homo sapiens) (UniProt P07203). Kind of assay: Primary qHTS Assay for Inhibitors of Recombinant Selenoprotein Glutathione Peroxidase 1 (GPX1) (AID 1845191). Also: nearly all actives have a fitted effect of over 65% in size. The essentials:
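GPX1 10 nM, GR 100 nM, GSH 1 mM, NADPH 0.5 mM, CHP 0.5 mM (final). 30-min cpd preincubation, RT. Ex340/Em450 read t=0, t=15 min.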

Assay [4] addresses Phospholipid hydroperoxide glutathione peroxidase GPX4 (Homo sapiens) (UniProt P36969). Kind of assay: Primary qHTS Assay for Inhibitors of Recombinant Selenoprotein Glutathione Peroxidase 4 (GPX4) (AID 1845192). Also: % is scaled to controls: 0 for no effect and ±100 for the full control effect; nearly all actives have a fitted effect of over 65% in size. The essentials:
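qHTS, GR-coupled: GPX4 200 nM + cpd 30 min RT → GSH 1 mM, NADPH 0.5 mM, GR 100 nM → CHP 0.5 mM start; fluor 340/450 at t0 and t15 min; no-enzyme wells as control.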

The target in assay [5] is Luciferin 4-monooxygenase (Photinus pyralis) (UniProt P08659). Kind of assay: Primary firefly luciferase (FLuc) qHTS assay for identification of artifact compounds. (AID 1845220). Also: nearly all actives have a fitted effect of over 60% in size. The note with it: outcome: dose series up to 54.1 µM unless noted. The essentials: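 In this counter-screen for luciferase artifacts, test compounds met substrate (10 uM each luciferin and ATP) before 10 nM enzyme started the reaction. Light output was measured 5 min later.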

The nature of assay [6]: Primary fluorescence-based thiol-reactive (MSTI) qHTS assay for identification of artifact compounds. (AID 1845221). Also: nearly all actives have a fitted effect of over 65% in size. Also: potency is read from the fitted curve at half-maximal effect.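 As to activity change, negative = thiol reactive: thiol-reactive compounds lower the probe fluorescence signal.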 Summed up:
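A multi-concentration qHTS design tested compounds against 4 uM MSTI, pH 7.4 phosphate-buffered saline. Plates were protected from light for 1 h at room temperature before imaging fluorescence.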

The subject of assay [7] is Nanoluciferase (engineered Oplophorus gracilirostris luciferase). Kind of assay: Primary Nanoluciferase (NLuc) qHTS assay for identification of artifact compounds. (AID 1845222).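 Also: NLuc secreted into diluted conditioned medium of S16 cells.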 The essentials:
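Using secreted nanoluciferase in S16 culture medium (0.22 um filtered, 1:55 dilution), compounds were preincubated 15 min at RT. Signal was generated with Nano-Glo reagent (1:100) over 5 min.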

Assay [8] is described as follows: Primary redox qHTS assay for identification of artifact compounds. (AID 1845223).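 Also: 0% = DMSO and 100% = reference compound.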 Summed up: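 Redox-cycling detection via DTT (250 uM final) oxidation coupled to Amplex Red (25 uM)/HRP (250 mU/mL) in HBSS. 15 min preincubation plus 30 min after DTT, room temperature. Ex/Em 525/598 nm; 4-parameter Hill fit against DMSO and 10 uM DA3003.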
A further assay deals with NIH3T3. Description: Cytotoxic Profiling of Annotated Libraries Using Quantitative High-Throughput Screening (AID 1296008). Also: nearly all actives have a fitted effect of over 60% in size. Also: potency is read from the fitted curve at half-maximal effect. As to max response: % is scaled to controls: 0 for no effect and ±100 for the full control effect. Particulars: Five cell lines viability, CellTiter-Glo ATP luminescence, 48-72 h; max response: stronger effect = lower value. Summed up: (§1)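 Compounds were pin-transferred onto cells and incubated 48 or 72 hr at 37 degree Celsius, 95% humidity. CellTiter-Glo was added, plates sat 10 min at room temperature, then ATP-coupled luminescence was imaged as the viability read-out.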
For orientation: ATP-based viability assays read luminescence as a measure of living cells.

In the next assay the test system is C33A. Description: Primary qHTS to identify gynecologic anti-cancer compounds using libraries of approved drugs and bioactive compounds (AID 1345084). Also: nearly all actives have a fitted effect of over 55% in size. Also: potency is read from the fitted curve at half-maximal effect. As to activity change, negative = cytotoxicity: % is scaled to controls: 0 for no effect and ±100 for the full control effect. Particulars: Gynecologic cancer cell panel viability, ATPlite luminescence, 48 h; series mostly up to 57.5 µM. Summed up:
(§2)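 ATP-based viability (ATPlite), 1,000 cells/well, 16 h pre-incubation, 48 h compound at 37 C, 5% CO2, 15 min RT before read.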

The next assay concerns CASKI. The description is as above. Particulars: Gynecologic cancer cell panel viability, ATPlite luminescence, 48 h; series mostly up to 57.5 µM. The essentials:
as §2

In another assay the test system is Es-2. The assay is described as above. Particulars: Gynecologic cancer cell panel viability, ATPlite luminescence, 48 h; series mostly up to 57.5 µM. The essentials: as §2
The test system of a further assay is Hek293T. The assay is described as above. The note with it: Gynecologic cancer cell panel viability, ATPlite luminescence, 48 h, control line for the selectivity index; series mostly up to 57.5 µM. The essentials: as §2
A further assay concerns JEG-3. Described as above. Particulars: Gynecologic cancer cell panel viability, ATPlite luminescence, 48 h; series mostly up to 57.5 µM. The essentials: as §2
A further assay relates to OV90. The assay is described as above. The note with it: Gynecologic cancer cell panel viability, ATPlite luminescence, 48 h; series mostly up to 57.5 µM. The essentials: as §2
In a further assay the test system is PA-1. The assay is described as above. The note with it: Gynecologic cancer cell panel viability, ATPlite luminescence, 48 h; series mostly up to 57.5 µM. Summed up:
as §2

A further assay has as its system Tov-21-G. Described as above. Particulars: Gynecologic cancer cell panel viability, ATPlite luminescence, 48 h; series mostly up to 57.5 µM. Summed up: as §2
The subject of another assay is Tov112D. The description is as above. The note with it: Gynecologic cancer cell panel viability, ATPlite luminescence, 48 h; series mostly up to 57.5 µM. The essentials: as §2
In another assay the test system is HaCat. Description: Cytotoxic Profiling of Annotated Libraries Using Quantitative High-Throughput Screening (AID 1296008). Also: nearly all actives have a fitted effect of over 60% in size. Also: potency is read from the fitted curve at half-maximal effect. As to max response: % is scaled to controls: 0 for no effect and ±100 for the full control effect. Particulars: Five cell lines viability, CellTiter-Glo ATP luminescence, 48-72 h; max response: stronger effect = lower value. Summed up: as §1
Another assay relates to CAOV3. Kind of assay: Primary qHTS to identify gynecologic anti-cancer compounds using libraries of approved drugs and bioactive compounds (AID 1345084). Also: nearly all actives have a fitted effect of over 55% in size. Also: potency is read from the fitted curve at half-maximal effect. Particulars: Gynecologic cancer cell panel viability, ATPlite luminescence, 48 h; series mostly up to 57.5 µM. The essentials: as §2

Molecules are shown by their SMILES. A number with no mark means an inactive call. Inconclusive results are not listed. Active and inactive are the calls of the source. Calls follow the shape of the dose curve; as a rule, active = well fitted curve in the direction sought with a large enough effect; inconclusive = small, poorly fitted or top-dose-only effect, or another doubt; inactive = no such curve, though single readings can be large; an effect the other way counts as inactive or inconclusive.

Phospholipid hydroperoxide glutathione peroxidase GPX4 (Homo sapiens), sequence (P36969 whole entry, looked up): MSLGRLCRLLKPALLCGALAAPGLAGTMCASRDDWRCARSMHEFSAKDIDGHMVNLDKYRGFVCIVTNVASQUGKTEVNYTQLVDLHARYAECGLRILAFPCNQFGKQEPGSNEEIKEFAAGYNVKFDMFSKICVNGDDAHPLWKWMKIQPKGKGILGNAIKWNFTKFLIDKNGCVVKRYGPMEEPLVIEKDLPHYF
Calcium and integrin-binding protein 1 (Homo sapiens), sequence (Q99828 whole entry, looked up): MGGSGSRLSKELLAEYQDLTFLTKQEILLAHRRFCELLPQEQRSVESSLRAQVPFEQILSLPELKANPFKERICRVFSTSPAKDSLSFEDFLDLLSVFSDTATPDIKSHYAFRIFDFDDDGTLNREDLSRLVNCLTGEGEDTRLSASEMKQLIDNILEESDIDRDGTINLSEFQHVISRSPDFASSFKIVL
Glutathione peroxidase 1 (Homo sapiens), sequence (P07203 whole entry, looked up): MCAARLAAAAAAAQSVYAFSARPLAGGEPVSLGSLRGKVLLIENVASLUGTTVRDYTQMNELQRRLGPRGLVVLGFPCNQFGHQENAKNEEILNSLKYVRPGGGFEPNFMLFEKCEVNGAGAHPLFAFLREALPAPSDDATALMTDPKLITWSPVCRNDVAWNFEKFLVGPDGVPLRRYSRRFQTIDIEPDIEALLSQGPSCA

Regarding `Cc1ccc(Cn2nc(C(=O)N[C@@H]3C(C)(C)[C@@H]4CC[C@@]3(C)C4)cc2-c2ccc(Cl)c(C)c2)cc1`, the Potency result in assay [1], in assay [2], in assay [3], in assay [4], in assay [6] and in [7] was “inactive” each time. Further, the Potency result (in assay [8]; in the assay with C33A; in the assay on CASKI; in the assay on Es-2; with Hek293T; in the assay with JEG-3) was “inactive” throughout. Besides, the Potency entry in the assay with OV90, in the assay on PA-1, with Tov-21-G and in the assay on Tov112D was “inactive” each time. Moreover, in assay [5], the result was inactive. Besides, the max response in the assay with NIH3T3 was -3.82%.

As for `CC[C@@H]1/C=C/C=C/C[C@H](C)C(O)[C@](C)(O)C(=O)[C@H](C)C(O)[C@H](C)C(=O)[C@H](C)[C@@H](O)[C@H](C)/C=C/C(=O)O[C@H]2[C@@H](C)[C@@H](CC1)O[C@]1(O[C@H](C[C@H](C)O)[C@H](C)CC1=O)[C@@H]2C` (some centres undefined), the Potency result in assay [1], in [2] and in assay [3] was “inactive” throughout. Besides, the outcome in assay [5] is “inactive [at 11.6 µM]”. For the same compound, the activity change, negative = thiol reactive in assay [6] is -8.56% [at 11.5 µM]. Moreover, in assay [7], the activity, negative = inhibition is -0.681% [at 11.6 µM]. Moreover, in assay [8], the redox activity (% of DA3003) is 13.1% [at 11.5 µM]. In addition, the max response with HaCat was -17.7%; with NIH3T3 it was -27%. Further, the activity change, negative = cytotoxicity in the assay with CAOV3 is -25.5% [at 11.6 µM]; with CASKI, -1.41% [at 11.6 µM]; in the assay with Es-2, -1.68% [at 11.6 µM]; in the assay with JEG-3 it was 22.8% [at 11.6 µM]; in the assay on Tov-21-G, 25.5% [at 11.6 µM]; in the assay with Tov112D, -13.7% [at 11.6 µM].

As to `O=C1Nc2ccc3ncsc3c2/C1=C/c1cnc[nH]1`, the Potency result in assay [1], in [3], in assay [4], in assay [6], in assay [7] and in [8] was “inactive” each time. Moreover, in the assay with OV90, the Potency result was “inactive”. Moreover, in assay [5], the result was inactive. Moreover, the Potency in the assay on HaCat is 4.11 µM (active); in the assay on PA-1, 7.94 µM (active).

In the case of `NC(=O)[C@@H](CC1CC1)[C@@H](CCC(F)(F)F)C(=O)N[C@H]1N=C(c2ccccc2)c2cccc(F)c2NC1=O`, the Potency result in assay [1], in assay [2], in [3], in assay [4], in assay [6] and in [7] was “inactive” in each case. Also, the Potency entry (in assay [8]; in the assay with C33A; in the assay with CAOV3; in the assay with CASKI; with Es-2; in the assay with Hek293T) was “inactive” each time. Also, the Potency result in the assay with JEG-3, in the assay with OV90, in the assay on PA-1, in the assay on Tov-21-G and with Tov112D was “inactive” throughout. For the same compound, the compound was classed as inactive in assay [5]. Besides, the max response in the assay on HaCat was -25%; with NIH3T3, -16.9%.

Consider `CCOP(=O)(OCC)Oc1ccc2c(C)cc(=O)oc2c1`, for which the Potency entry in assay [1], in [2], in assay [3], in assay [6], in assay [7] and in assay [8] was “inactive” in each case. In addition, the Potency entry in the assay on C33A, in the assay on CAOV3, with CASKI, with Es-2, with OV90 and in the assay with PA-1 was “inactive” each time. The Potency result in the assay with Tov-21-G and in the assay with Tov112D was “inactive” in each case. Besides, in assay [5], the compound was classed as inactive. Besides, the max response in the assay on HaCat was -15.5%; in the assay with NIH3T3 it was -21.6%.

Turning to `CC/C=C/C=C/C1(C)OC(OC)=C(C(=O)C2C(C)C(=O)c3cc(OC)c(O)c(O)c3C2(C)O)C1=O` (centres undefined), the results for the Potency in assay [1] and in assay [6] were 10 µM (active) and 1.3 µM (active), respectively. Besides, the Potency result (in assay [2]; in assay [4]; in assay [7]; in [8]; in the assay on C33A; with CAOV3) was “inactive” each time. For the same compound, the Potency entry with CASKI, with Hek293T, in the assay with JEG-3, with OV90 and in the assay with Tov112D was “inactive” each time. For the same compound, the outcome in assay [5] is “inactive [at 25.7 µM]”.
